Most compounds without a hit are left out; they make up all but 11% or so of the library.
Gal4-VP16 FLuc: inhibits Gal4-VP16 luciferase reporter, ROR gamma counter-screen; Drosophila S2 Gal4-VP16 UAS-luciferase, luminescence, 20 h; 310,000 compounds, 3.5% hits; Potency, µM (top dose mostly 53.6 µM), without a hit: at the top dose activity, negative = inhibition, usual class: inhibitors;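 also: Gal4-VP16 expression switched on by copper sulfate through the metallothionein promoter; potency is read from the fitted curve at half-maximal effect; % is scaled to controls: 0 for no effect and ±100 for the full control effect; nearly all actives have a fitted effect of over 50% in size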
SW480 rereplic: DNA re-replication induction in SW480 cells | 340,000 compounds, 1.8% hits | AID 624297 | SW480 DNA re-replication, Hoechst DNA content imaging, 48 h | Potency, µM (top dose mostly 46.1 µM), without a hit: at the top dose re-replication activation, usual class: activators; also: potency is read from the fitted curve at half-maximal effect; % of control where 0% means no effect; nearly all actives have a fitted effect of over 55% in size
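DNA re-replication was detected as more nuclei of elevated Hoechst intensity after 48 hr exposure to compound (23 nL pinned per well of 250 cells).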
RORgamma inh: ROR gamma (mouse) transcription inhibition; 310,000 compounds, 5.4% hits; AID 2551; Potency, µM (doses to about 53.6 µM), without a hit: at the highest dose activity change, negative = inhibition, hits mostly inhibitors; Drosophila S2 Gal4-RORgamma UAS-luciferase reporter, 20 h; also: potency is read from the fitted curve at half-maximal effect; % is scaled to controls: 0 for no effect and ±100 for the full control effect; nearly all actives have a fitted effect of over 60% in size
Target sequence (P51450 whole entry, looked up, the tested form may be a part): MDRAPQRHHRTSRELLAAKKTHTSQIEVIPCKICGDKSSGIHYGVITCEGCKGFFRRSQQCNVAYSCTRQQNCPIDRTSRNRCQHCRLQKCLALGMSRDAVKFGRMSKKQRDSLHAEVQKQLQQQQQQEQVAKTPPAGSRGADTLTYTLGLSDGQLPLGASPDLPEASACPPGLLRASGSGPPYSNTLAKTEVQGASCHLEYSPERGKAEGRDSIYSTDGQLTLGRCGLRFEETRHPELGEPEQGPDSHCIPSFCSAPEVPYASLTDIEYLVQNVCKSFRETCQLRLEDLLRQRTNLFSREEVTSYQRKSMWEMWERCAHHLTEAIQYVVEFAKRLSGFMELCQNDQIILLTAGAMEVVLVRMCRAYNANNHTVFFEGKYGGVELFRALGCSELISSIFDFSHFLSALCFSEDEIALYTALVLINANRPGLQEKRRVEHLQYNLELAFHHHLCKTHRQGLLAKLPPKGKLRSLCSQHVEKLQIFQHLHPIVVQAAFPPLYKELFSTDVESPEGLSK
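Schneider cells (Drosophila), stable Gal4 DBD–ROR gamma + UAS-luc; 1 hr cmpd preincubation; Cu2+ induction 700 uM final; 20 hr ambient; luminescence.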
IL-1B inflam inh: inhibitors of inflammasome signaling (IL-1 beta secretion); 360,000 compounds, 4.7% hits; AID 743279; THP-1 LPS/ATP IL-1B secretion, AlphaLISA, 16 h; stronger effect = lower value; activity change, % at 57.5 µM; in the data active = activity change below about -50%; inconclusive = mostly about -30% to -49%; also: % is scaled to controls: 0 for no effect and ±100 for the full control effect
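Secreted IL-1B measured by AlphaLISA bead assay after 16 h compound exposure of THP-1 cells; compounds (final up to 57.5 uM) added 1 h before LPS (250 ng/mL) and ATP (1.25 mM) stimulation; lower signal means less secretion.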
MCF10A rereplic: DNA re-replication induction in MCF 10a cells; MCF 10A DNA re-replication, Hoechst nuclear intensity, 48 h; Potency, µM (series often up to 46.1 µM), for the others: top-dose activity, positive = re-replication, hits mostly activators; 350,000 compounds, 2.9% hits; AID 624296; also: potency is read from the fitted curve at half-maximal effect; % of control where 0% means no effect; nearly all actives have a fitted effect of over 50% in size
An asterisk follows results filed as active; [ ] = dose if it differs, or a comment. Unless noted, calls follow the shape of the dose curve; as a rule, active = well fitted curve in the direction sought with a large enough effect; inconclusive = small, poorly fitted or top-dose-only effect, or another doubt; inactive = no such curve, though single readings can be large; an effect the other way counts as inactive or inconclusive.

Results for Cc1cc2oc(=O)cc(CN3CCN(C/C=C/c4ccccc4)CC3)c2cc1O ?
Gal4-VP16 FLuc: 35µM*; RORgamma inh: inconclusive

What do the screens show for `CC12CN(C(=O)c3cccc([N+](=O)[O-])c3)C3(C#N)CC1CCC23C` (centres undefined)?
Gal4-VP16 FLuc: -3%; SW480 rereplic: -21%; RORgamma inh: -8%; IL-1B inflam inh: -1; MCF10A rereplic: -3%

What do the screens show for `COCCNc1oc(-c2ccccc2Cl)nc1C#N`?
Gal4-VP16 FLuc: 21%; SW480 rereplic: -2%; RORgamma inh: inconclusive; IL-1B inflam inh: -18; MCF10A rereplic: -1%

Results for COc1ccc(NCC(=O)Nc2ccc(Br)cc2F)c(OC)c1 ?
Gal4-VP16 FLuc: 5%; SW480 rereplic: 6.5µM*; RORgamma inh: 42%; IL-1B inflam inh: inconclusive; MCF10A rereplic: inconclusive

How did COc1ccccc1NC(=O)Cc1nnc(SCC(=O)NC2=NCCS2)n1C do in these assays?
Gal4-VP16 FLuc: -5%; SW480 rereplic: 11%; RORgamma inh: -36%; IL-1B inflam inh: 23; MCF10A rereplic: -8%

What do the screens show for `CN(C(=O)CSc1nncn1C)C1CCCN(Cc2ccccc2F)C1` (centres undefined)?
Gal4-VP16 FLuc: -7%; SW480 rereplic: 1%; RORgamma inh: -17%; IL-1B inflam inh: -1; MCF10A rereplic: -14%

What do the screens show for `CCCc1cc(=O)[nH]c(SCCc2ccccc2)n1`?
Gal4-VP16 FLuc: -1%; SW480 rereplic: -8%; RORgamma inh: -10%; IL-1B inflam inh: -2; MCF10A rereplic: -7%

How did COC(=O)C1=C[C@@H](C(=O)OC)[C@@H]2C3=C(C(=O)[C@]2(C)NC(=O)c2ccccc2)[C@H](C)[C@@H]2C(=O)NC(=O)[C@@H]2[C@@H]3C1 do in these assays?
Gal4-VP16 FLuc: 2%; RORgamma inh: -12%

Results for CCCOc1cccc(C(=O)Nc2ccc3c(c2)OCCO3)c1 ?
Gal4-VP16 FLuc: -30%; SW480 rereplic: -4%; RORgamma inh: -42%; IL-1B inflam inh: -4; MCF10A rereplic: 9%

What do the screens show for `Nc1ccc(SC(F)(F)F)cc1C(=O)c1ccccc1`?
Gal4-VP16 FLuc: -19%; SW480 rereplic: inconclusive; RORgamma inh: 18%; IL-1B inflam inh: -103*; MCF10A rereplic: 68%

What do the screens show for `Cc1cc(-c2ccccc2)nc(SCC(=O)c2cccc([N+](=O)[O-])c2)n1`?
Gal4-VP16 FLuc: -4%; SW480 rereplic: 16µM*; RORgamma inh: 26%; IL-1B inflam inh: -20; MCF10A rereplic: inconclusive

How did O=C(NNC(=S)NC(=O)c1sc2ccccc2c1Cl)c1ccc(Cl)cc1 do in these assays?
Gal4-VP16 FLuc: 13µM*; SW480 rereplic: 3%; RORgamma inh: 5µM*; IL-1B inflam inh: 31; MCF10A rereplic: inconclusive

How did COc1cc(OC)cc(-c2c(-c3cccs3)c3cc(-c4ccc(C(N)=O)cc4)ccc3n2C)c1 do in these assays?
SW480 rereplic: inconclusive; IL-1B inflam inh: 17; MCF10A rereplic: 16µM*

Results for CCC1COCCS(=O)(=O)N1Cc1ccc(F)cc1 (centres undefined) ?
Gal4-VP16 FLuc: 3%; SW480 rereplic: -4%; RORgamma inh: -22%; IL-1B inflam inh: 38; MCF10A rereplic: -10%

Results for NC(=O)SCC(=O)Nc1ccc(Cl)c(Cl)c1 ?
Gal4-VP16 FLuc: inconclusive; SW480 rereplic: inconclusive; RORgamma inh: inconclusive; IL-1B inflam inh: -103*; MCF10A rereplic: inconclusive

What do the screens show for `Cc1cc(NC(=O)CN2C(=O)/C(=C/c3ccccc3F)SC2=S)no1`?
Gal4-VP16 FLuc: inconclusive; SW480 rereplic: -2%; RORgamma inh: -3%; IL-1B inflam inh: 2; MCF10A rereplic: inconclusive

What do the screens show for `COc1ccccc1/C=N/NC(=O)CSc1ccc2ccccc2n1`?
Gal4-VP16 FLuc: 0%; SW480 rereplic: inconclusive; RORgamma inh: -27%; IL-1B inflam inh: 42; MCF10A rereplic: 16µM*

How did OC1CCCC1NCc1ccnc2cc(Cl)ccc12 (centres undefined) do in these assays?
SW480 rereplic: 4%; IL-1B inflam inh: -4; MCF10A rereplic: 3%

Results for COc1ccc(C(=O)N2CCNC(=O)C2CC(=O)Nc2cc(Cl)ccc2OC)cc1 (centres undefined) ?
Gal4-VP16 FLuc: -14%; SW480 rereplic: -7%; RORgamma inh: -29%; IL-1B inflam inh: -15; MCF10A rereplic: 0%
